# Screens deposited in PubChem BioAssay by National Center for Advancing Translational Sciences (NCATS).
# Vif-A3F inh – inhibitors of Vif-A3F interaction; HeLa A3F-eYFP + Vif (tagged APOBEC3F with the HIV-1 protein that degrades it), YFP fluorescence increase; Potency, µM (top dose mostly 46.1 µM); 0.2% of 390,000 active; AID 602313; also: nearly all actives have a fitted effect of over 65% in size
#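 Fluorescence increase (Ex 488/Em 500-530) after overnight compound treatment at 37 deg C flags inhibition of Vif-driven A3F-eYFP loss in stable HeLa A3F-eYFP/Vif cells seeded overnight beforehand.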
# Epigenetic reg – epigenetic control regulation, reporter derepression; 0.2% of 280,000 active; AID 1865; Potency, µM (top dose mostly 53.9 µM), most hits filed as activators; murine LDR cells, GFP reporter derepression, 30 h; also: nearly all actives have a fitted effect of over 60% in size
#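 Reporter derepression read as number of fluorescent GFP-positive objects, 20-120 um in size, counted by laser-scanning cytometer. Mouse LDR line with an epigenetically silenced CMV-GFP locus; compound incubation 30 h, 37 C.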
# Vif-A3G inh – blocks the Vif interaction with human APOBEC3G; Q9HC16; HeLa A3G-eYFP + Vif (tagged APOBEC3G with the HIV-1 protein that degrades it), YFP fluorescence, overnight; Potency, µM (series often up to 46.1 µM), usual class: inhibitors; 0.076% of 410,000 active; AID 602310; also: nearly all actives have a fitted effect of over 60% in size
# Target sequence (Q9HC16 whole entry, looked up): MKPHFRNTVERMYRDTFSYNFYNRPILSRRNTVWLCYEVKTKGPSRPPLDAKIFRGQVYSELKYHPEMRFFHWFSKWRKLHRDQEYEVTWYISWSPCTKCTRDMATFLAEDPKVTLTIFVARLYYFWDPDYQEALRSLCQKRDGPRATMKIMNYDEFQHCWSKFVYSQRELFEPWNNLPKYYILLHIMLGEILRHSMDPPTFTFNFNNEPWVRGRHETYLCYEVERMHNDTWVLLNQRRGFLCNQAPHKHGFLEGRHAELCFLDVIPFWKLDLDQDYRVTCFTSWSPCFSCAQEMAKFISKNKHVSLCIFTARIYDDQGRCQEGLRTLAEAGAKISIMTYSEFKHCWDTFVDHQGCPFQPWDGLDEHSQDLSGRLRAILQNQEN
#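 Read-out is eYFP fluorescence (Ex 488/Em 500-530) from Vif-expressing HeLa A3G-eYFP cells; more signal means A3G escaped Vif-mediated degradation. Cells plated overnight, compound pinned in, incubated overnight at 37 deg C.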
# Numbers stand for hits; n = inactive; u = inconclusive; x = not tested or not shown. An excerpt weighted towards active compounds, which were near 0.34% of everything screened. Calls follow the shape of the dose curve; as a rule, active = well fitted curve in the direction sought with a large enough effect; inconclusive = small, poorly fitted or top-dose-only effect, or another doubt; inactive = no such curve, though single readings can be large; an effect the other way counts as inactive or inconclusive.
SMILES,Vif-A3F inh,Epigenetic reg,Vif-A3G inh
O=C(c1ccc2c(=O)n(-c3ccccc3)c(=O)[nH]c2c1)N1CCN(Cc2cccs2)CC1,x,x,n
CC(C)NC(=S)N/N=C/c1sc(N2CCCCC2)nc1-c1cccs1,11µM,u,u
Cc1c(N=N/C(C(=O)Nc2ccccc2)=C(/O)c2ccccc2)c(=O)n(-c2ccccc2)n1C,10µM,u,n
Nc1c(C(=O)Nc2ccccc2)sc2nc(-c3cccnc3)ccc12,x,3.55µM,x
CCOC(=O)c1sc2cc([N+](=O)[O-])cc(SCC(C)C)c2c1N,u,3.16µM,u
CSc1ccc(C2NC(=O)c3ccccc3N2)cc1 (stereo not given),n,x,10µM
CCCCCCCCCCCCOC(=O)N1CCN(/[N+]([O-])=N/Oc2ccc([N+](=O)[O-])cc2[N+](C)=O)CC1,x,x,n
CSc1ccc(/C=c2\s/c(=C\C(=O)C(C)(C)C)n(CC(=O)NCCC3=CCCCC3)c2=O)cc1,n,20µM,n
C(=C\c1c[nH]c2ccccc12)/c1nccc2ccccc12,x,x,8.91µM
N#C/C(=C\c1ccc(-c2ccc(Cl)c(C(=O)O)c2)o1)c1nc2ccccc2[nH]1,u,n,u
COc1ccc(C(=O)Nc2cc(-c3cccc(C)c3)nn2-c2ccccc2)cc1,n,n,n
O=C(OCCN1C(=O)c2cccc3c(N4CCOCC4)ccc(c23)C1=O)c1cccc(Cl)c1,u,20µM,u
CC1=C(C(=O)Nc2ccccc2)C(c2ccccc2C)n2nc(SCC(=O)c3ccc(C)cc3)nc2N1 (stereo not given),n,n,n
Cc1ccc(CN2c3ccccc3-c3nc(SCC(=O)NCc4ccccc4)ncc3S2(=O)=O)cc1,n,n,n
Cc1ccc2nc(NS(=O)(=O)c3ccc(Cl)cc3)c(Nc3ccc(C(=O)O)cc3)nc2c1,4.5µM,n,n
CCCSc1ncc(Cl)c(C(=O)Nc2sc3c(c2C(=O)NCC)CCCC3)n1,x,4.5µM,n
CCOc1c2c(c(-c3ccc4c(c3)OCO4)c3cc(OC)c(OC)cc13)C(=O)OC2,x,x,n
O=C(COc1cccc(Cl)c1)N1CCC(c2nc3ccccc3s2)CC1,n,n,n
CS(=O)(=O)N1CCN(/[N+]([O-])=N/Oc2ccc([N+](=O)[O-])cc2[N+](=O)[O-])CC1 (tested in a mixture with another compound),x,x,n
CCN1CCc2c(sc(NC(=S)NC(=O)c3cccc(F)c3)c2C(N)=O)C1,x,x,n
Cc1cc(N2CCCC2)ccc1/C=C1\NC(=S)N(C)C1=O,6.31µM,u,u
CCc1ccc(C2C(C#N)=C(N)SC(N)=C2C#N)s1,22.4µM,n,u
COC(=O)c1sccc1S(=O)(=O)N(CC(=O)NCc1ccccc1)c1ccc(C)cc1,n,n,n
O=C1NC(=S)S/C1=C/c1ccc(N2CCOCC2)o1,n,n,11.2µM
Cc1cccn2c(=O)c3cc(C#N)c(=O)n(-c4nnc(SCc5ccccc5F)s4)c3nc12,x,n,x
SMILES,Vif-A3F inh,Epigenetic reg,Vif-A3G inh
COc1cccc(Nc2nc3cc(C)ccc3nc2NS(=O)(=O)c2ccc(Cl)cc2)c1,n,n,n
COc1ccccc1-[n+]1c(C)cc(/C=C2\Sc3ccccc3N2C)cc1C,u,7.9µM,u
CCOC(=O)c1cc(N)cc([N+](=O)[O-])c1,n,n,n
CCOC(=O)c1cc(-c2ccccc2)n(CCC(=O)Nc2ccc(C(F)(F)F)cc2)c1C,n,u,n
c1cn2c(NC3CCCCC3)c(-c3ccc(SC4CCCCC4)cc3)nc2cn1,n,x,n
CC(=O)/C(N=Nc1ccc(C(=O)O)cc1[N+](=O)[O-])=C(\C)O,n,n,n
COc1cc2nc(CC(O)c3nc4cc(OC)c(OC)cc4[nH]3)[nH]c2cc1OC (stereo not given),x,x,n
Fc1ccc(/C=C/c2nccc3ccccc23)cc1,x,x,n
Cc1cc([N+](C)(C)C)cc(C)c1/C=C/c1ccnc2ccccc12,x,x,n
CC(C)OCCCNC(=O)Cc1ccc(NC(=O)N2CCCCc3ccccc32)cc1,n,n,n
COC(=O)c1sccc1S(=O)(=O)N1CCN(c2cccc(C)c2)C(C)C1 (stereo not given),n,n,n
COc1ccc(NC(=O)CSc2c(C(C)C)cnc3c2c(=O)n(C)c(=O)n3C)c(OC)c1,n,n,n
CCN1C(=O)/C(=C2/Sc3ccc(OC)cc3N2C)SC1=Nc1ccc(OC)cc1,n,n,n
Cc1ccc(-n2ncc3c(NCCCN(C)C)ncnc32)cc1Cl,n,n,n
Cc1ccc(N=Cc2c(O)c3ccccc3n(C)c2=O)cc1,n,x,n
COc1ccc(N2CCN(C(=O)CN3C(=O)COc4ccc(S(=O)(=O)N5CCC(C)CC5)cc43)CC2)cc1,n,n,n
CSc1nsc(/C=C/Nc2ccc(C)c(C)c2)c1C#N,u,3.55µM,n
COc1ccccc1C(=O)c1c(N)c(-c2nc(-c3ccccc3)cs2)c2ccccn12,x,n,x
Cc1cc(O)c(CN2CCN(c3ccc(F)cc3)CC2)c2oc(=O)cc(C)c12,n,n,n
COc1cc(-c2cc(C(=O)Nc3c(Cl)cc(Cl)cc3Cl)c3ccccc3n2)cc(OC)c1OC,n,n,n
